# PubChem BioAssay
# Tested on: not listed separately
# Test: RPMI8226 myeloma cell viability, profiling panel, resazurin fluorescence, basal, 24 h, PK04 Diversity Set (AID 1180);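 note: RPMI8826 multiple myeloma cell line at 5000 cells per well; test concentration not given here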
# Settings: higher = more signal
row,Compound,z-score
1,CC1(C)OC[C@@]23C=C(Br)[C@@H](C[C@H]12)[C@@]1(CO1)C3=O,0.325
2,CN1C(=O)C2C=CC(C(O)c3ccc(-c4ccccc4)s3)N(Nc3ccccc3)C2C1=O (stereo unspecified),-0.985
3,C=C(COC)/C(=C/C[C@H](OC(=O)c1ccncc1)c1ccc(OCCO)cc1)c1cc(C(=O)OC)ccc1OC,-0.316
4,COCCn1c(C(=O)N2CCCC2)cc2c1C[C@H]1CN(C(=O)c3ccccc3)[C@@](Cc3ccccc3)(C(=O)OC)[C@@H]21,-0.923
5,CCC[C@@H]1C=C(C(=O)OCC)[C@H](c2ccccc2)N1S(=O)(=O)c1ccc(C)cc1,-1.89
6,COCC(=C=CC[C@@H](O)c1cccc(OCCO)c1)C[C@@H](O)COCc1ccccc1,0.629
7,CC(C)[C@@H](C(=O)O)n1cc(-c2ccccc2)nn1,-0.874
8,CN(C)CCCCNC(=O)[C@H]1C[C@H]2C(=O)NCC(=O)N2[C@H]1c1cccc(OCCO)c1,0.158
9,[N-]=[N+]=NCc1ccccc1C[C@]1(C(=O)N2CCOCC2)N=C(c2ccc(OCCCO)cc2)O[C@H]1c1ccccc1CN=[N+]=[N-],-1.11
10,C=CCNC(=O)[C@@H]1[C@H]2C(=O)O[C@H](c3ccccc3)[C@H](c3ccccc3)N2[C@H](c2ccccc2OCCO)[C@@]12C(=O)N(C(=O)OCCOC)c1ccc(C#CCCO)cc12,-1.56
11,CC(C)=CCN(C(=O)C#Cc1ccccc1)[C@H](CO)c1ccccc1,-5.82
12,Cc1ccccc1C(O)C1C=CC2C(=O)N(c3ccccc3)C(=O)C2N1Nc1ccccc1F (stereo unspecified),-1.01
13,C=CC[C@]1(C(=O)NCc2ccccc2)COC(c2ccc(OCCCO)cc2)=N1,-0.874
14,C=C(/C(=C/C[C@@H](OC(C)=O)c1ccccc1OCCO)c1cc(C(=O)OC)ccc1OC)C(C)C,0.676
15,CCCC=C(CCC)[C@@H](NS(=O)(=O)c1ccc(Cl)cc1)c1ccccc1,-0.321

# Biological target: E3 ubiquitin-protein ligase XIAP (Homo sapiens) (UniProt P98170)
# Sequence (P98170 whole entry, looked up): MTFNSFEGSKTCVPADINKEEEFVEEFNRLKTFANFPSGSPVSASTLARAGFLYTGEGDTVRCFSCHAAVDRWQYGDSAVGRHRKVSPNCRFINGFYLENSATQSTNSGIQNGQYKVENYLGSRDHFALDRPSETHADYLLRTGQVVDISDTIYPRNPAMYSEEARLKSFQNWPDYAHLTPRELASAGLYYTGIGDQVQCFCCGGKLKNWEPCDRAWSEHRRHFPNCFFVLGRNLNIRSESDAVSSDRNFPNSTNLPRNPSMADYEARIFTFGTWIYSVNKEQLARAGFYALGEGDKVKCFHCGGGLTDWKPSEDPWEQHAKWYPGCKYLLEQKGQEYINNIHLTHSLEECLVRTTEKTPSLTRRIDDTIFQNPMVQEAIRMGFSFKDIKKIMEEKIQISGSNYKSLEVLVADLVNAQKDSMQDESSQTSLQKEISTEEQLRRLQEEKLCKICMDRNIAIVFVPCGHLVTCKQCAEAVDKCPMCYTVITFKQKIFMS
# Test: XIAP binders, primary screen, biophysical, small-molecule microarray, fluorescence 635 nm (AID 1181);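 note: score merges 667 nm emission and signal to noise over triplicate slides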
# Settings: small-molecule microarray binding, higher = more signal
row,Compound,composite z-score
1,CCCCC(O)C1C=CC2C(=O)N(C)C(=O)C2N1Nc1ccccc1 (stereo unspecified),0.0742
2,O=C1C2C=CC(C(O)c3cccs3)N(Nc3ccccc3)C2C(=O)N1c1ccccc1 (stereo unspecified),0.0537
3,COC(=O)[C@@]1(Cc2ccccc2)[C@@H]2[C@@H](CC(=O)[C@H]2CC(=O)C(=O)N(C)C)CN1C(=O)c1ccccc1,0.0464
4,CC=CC(O)C1C=CC2C(=O)N(C)C(=O)C2N1NC(=O)OC(C)(C)C (stereo unspecified),0.0621
5,CN(C)C(=O)[C@]1(Cc2ccccc2)N=C(c2ccc(OCCCO)cc2)O[C@@H]1c1ccccc1,0.125
6,C=CCC(OC(C)=O)[C@@H]1[C@@H](N(Cc2cccc3ccccc23)C(=O)c2ccc(-c3ccccc3)cc2)c2cc(OCCCO)ccc2N1C(=O)c1ccc2ccccc2n1 (stereo partly specified),-0.0102
7,C=CCC(OC(C)=O)[C@@H]1[C@@H](N(Cc2ccc(-c3ccccc3)cc2)C(=O)c2ccc(-c3ccccc3)cc2)c2cc(OCCCO)ccc2N1C(=O)c1ccc2ccccc2n1 (stereo partly specified),-0.0103
8,NC(=O)NCC#Cc1ccc2c(c1)[C@]1(C(=O)N2)[C@H](C(=O)N2CCCCCCC2)[C@H]2C(=O)O[C@H](c3ccccc3)[C@H](c3ccccc3)N2[C@@H]1c1ccc(O)cc1,0.751
9,C=CCC(OC(C)=O)[C@@H]1[C@@H](N(Cc2ccc(-c3cccc(C(F)(F)F)c3)o2)C(=O)Cc2ccc(F)cc2)c2cc(OCCCO)ccc2N1C(=O)c1ccc2ccccc2c1 (stereo partly specified),-0.224
10,O=C1C2C=CC(C(O)c3ccc([N+](=O)[O-])cc3)N(Nc3ccccc3)C2C(=O)N1c1ccccc1 (stereo unspecified),-0.0085
11,O=C1c2ccccc2[C@@]2(Cc3ccccc3N(Cc3ccccc3)C2=O)[C@H](c2ccc(CO)cc2)N1Cc1ccccc1,-0.0525
12,CCOC(=O)C[C@H]1[C@H](OC(=O)Cc2ccc3c(c2)OCO3)[C@@H](NC(=O)c2ccccc2)c2cc(OCCCO)ccc2N1C(=O)Cc1ccc(OC)cc1,-0.162
13,CCOC(=O)C[C@H]1[C@H](OC(=O)c2ccc(-c3ccccc3)cc2)[C@@H](NC(=O)CC(C)C)c2cc(OCCCO)ccc2N1C(=O)Cc1ccc(OC)cc1,-0.274
14,CC(C)CNC(=O)[C@@H]1c2ccccc2C(=O)N(C2Cc3ccccc3C2)[C@H]1c1ccc(CO)cc1,-0.109
15,C=C(COC)C(=O)CC[C@@H](OC(C)=O)c1ccc(OCCO)cc1,-0.0848
16,COCCOC(=O)N1C(=O)[C@@]2(c3cc(C#CC4(O)CCCCCC4)ccc31)[C@H](c1ccc(OCCO)cc1)N1[C@H](c3ccccc3)[C@H](c3ccccc3)OC(=O)[C@H]1[C@@H]2C(=O)N1CCCCCCC1,-0.151
